In PubChem BioAssay (NCATS):
Records with an inconclusive call do not appear. The source made the active and inactive calls. Unless noted, the call rests on the fitted dose curve; in most records, active means well fitted curve in the direction sought with a large enough effect; inconclusive means small, poorly fitted or top-dose-only effect, or another doubt; inactive means no such curve, though single readings can be large; an effect the other way counts as inactive or inconclusive.

Experiments:
[1] = NFAT Signaling Pathway (AID 444; active means well fitted curve in either direction with a large enough effect, not every such curve was filed as active;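 further: carbachol stimulus at about its EC50 of 1 µM final; on the % scale 0 is the no-effect control and ±100 the full control effect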); settings: Jurkat NFAT-bla M1, carbachol, beta-lactamase ratio, 5 h; at 38 µM (top of the series)
Method in brief: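 Jurkat cells carrying an NFAT-driven β-lactamase reporter and co-transfected muscarinic M1 receptor were treated with compound plus carbachol (1 uM final, an EC50 level) for 5 h at 37 °C. CCF4 loading followed for 1 h at RT; 460/530 nm ratio gave %activity.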

[2] = molecular target: Glucocorticoid receptor (Homo sapiens) (UniProt P04150); test: GR-GFP Redistribution (AID 450;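 active means compounds whose dose series gives a full or clear partial fitted curve of increased nuclear translocation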; further: potency means the concentration at half of the fitted maximal effect); settings: U2OS GR-GFP nuclear translocation, laser cytometry, 2 h
[3] = molecular target: Glucocorticoid receptor (Homo sapiens) (UniProt P04150); test: GR-EFC Redistribution (AID 451; calls by dose curve; further: potency means the concentration at half of the fitted maximal effect); settings: CHO-K1 GR-EFC translocation, beta-gal luminescence, 2 h
Method in brief: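 CHO-K1 cells stably expressing nuclear-localized β-gal enzyme acceptor and GR fused C-terminally to the enzyme donor fragment; ligand-driven nuclear translocation restores β-gal by complementation. Compounds titrated up to 46 uM final, 2 h at 37 °C; luminescence read.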

[4] = molecular target: 3',5'-cyclic-AMP phosphodiesterase 4B (Homo sapiens) (UniProt Q07343); test: qHTS Assay for Inhibitors of PDE-IV (AID 607; active means well fitted activation curve with a large enough effect in the main read-out, with a control signal flat, not every such curve was filed as active; further: % of control where 0% means no effect)
Method in brief: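 ACTOne HEK293 cells carry a modified cAMP-gated CNG channel and express endogenous PDE4; plated 1000 cells/well, compounds up to 22.9 uM final. Membrane-potential dye fluorescence (ex 535/em 590) was read; parental cells received 10 uM forskolin + 100 uM RO 20-1724.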

[5] = molecular target: Guanine nucleotide-binding protein G(i) subunit alpha-1 (Homo sapiens) (UniProt P63096); test: qHTS Assay for Inhibitors of RGS12 GoLoco Motif Activity (Green Fluorophore) (AID 879);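 further: 0% = labeled peptide with Gαi1 and full inhibition = labeled peptide alone without protein; negative values mean loss of peptide binding seen as reduced polarization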
Method in brief: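 Fluorescence polarization assay: 50 nM Gαi1 with 10 nM FITC-labeled RGS12 GoLoco peptide in 10 mM Tris pH 7.5, 150 mM NaCl, 0.1 mM GDP, 0.05% NP40, 10 min at room temperature with compound.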

[6] = molecular target: Muscarinic acetylcholine receptor M1 (Rattus norvegicus) (UniProt P08482); test: qHTS Assay for Antagonists of Acetylcholine Muscarinic M1 Receptor: Kinetic Measurement of Intracellular Calcium Response (AID 943);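 further: Fluo-4 calcium signal as peak divided by basal fluorescence over 4 min; nearly all actives have a fitted effect of over 75% in size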
Method in brief: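 Rat M1-CHO cells, 2000/well, overnight → Fluo-4 no-wash dye with probenecid, 1 h 37C → compound 10 min, room temp → basal read 6 s → carbachol EC80 (100 nM) → 4 min kinetic read; peak/basal.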

[7] = molecular target: Muscarinic acetylcholine receptor M1 (Rattus norvegicus) (UniProt P08482); test: qHTS Assay for Antagonists of Acetylcholine Muscarinic M1 Receptor: Measurement of IP-One Response (AID 944); further: nearly all actives have a fitted effect of over 75% in size
Method in brief: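 M1-CHO (rat), 2000 cells/well, overnight recovery; cpd 10 min; carbachol EC80 (200 nM), 30 min, HEPES buffer + 50 mM LiCl pH 7.4; IP-One HTRF, Ex 337, Em 620/665 nm.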

[8] = molecular target: Pyruvate kinase (Leishmania mexicana) (UniProt Q27686); test: qHTS Validation Assay for Inhibitors of Leishmania Mexicana Pyruvate Kinase (AID 945);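 further: 0% = DMSO only neutral control wells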
Method in brief: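 Read-out: luminescence from PKLight stop/detection reagent, data normalized to DMSO. Reaction: 0.2 nM E451W LmPYK, 0.5 mM PEP, 0.1 mM ADP, pH 7.2, 1 h room temperature.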

[9] = molecular target: Pyruvate kinase PKM (Homo sapiens) (UniProt P14618); test: qHTS Assay for Activators of Human Muscle Pyruvate Kinase (AID 954; active means well fitted curve in the direction sought with a large enough effect, not every such curve was filed as active;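 further: 0% = uninhibited enzyme and -100% = no enzyme or full thiadiazolimine inhibition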)
Method in brief: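 Luminescence from a luciferase ATP-detection/stop reagent reported PKM2 activity. Reactions contained 0.1 nM purified human enzyme, 0.5 mM PEP, 0.1 mM ADP and 7 mM MgCl2 at pH 7.2, run 1 h at RT.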

[10] = molecular target: Alpha-galactosidase A (Homo sapiens) (UniProt P06280); test: Counterscreen for Glucocerebrosidase Inhibitors: qHTS Assay for Human alpha-Galactosidase at pH 4.5 (AID 992); further: 0% is about no effect
Method in brief: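 Enzyme at 2 nM final was combined with compound (0.7 nM to 77 uM) and 80 uM 4-methylumbelliferyl alpha-D-galactopyranoside in 50 mM citric acid, 0.005% Tween-20, pH 4.5. After 20 min at room temperature, fluorescence was read (Ex 365/Em 440 nm); AC50 came from Hill fits.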

[11] = molecular target: alpha-glucosidase (Oryza sativa, rice) (UniProt Q653V4); test: Counterscreen for Glucocerebrosidase Inhibitors: qHTS Assay for Rice alpha-Glucosidase at pH 5.0 (AID 997);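 further: 0% = full activity with enzyme and -100% = basal without enzyme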
Method in brief: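 Rice alpha-glucosidase (4 nM final) with 400 uM 4-methylumbelliferyl-alpha-D-glucopyranoside in citrate buffer pH 5.0, 20 min at room temperature, stopped at pH 10; fluorescence 365/440 nm, compounds 0.7 nM–77 uM, AC50 from Hill fits.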

[12] = molecular target: DNA repair nuclease/redox regulator APEX1 (Homo sapiens) (UniProt P27695); test: qHTS Validation Assay for Inhibitors of the Human Apurinic/apyrimidinic Endonuclease 1 (APE1) (AID 1705;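 further: TAMRA fluorescence gain over two minutes as APE1 cuts a quenched THF abasic duplex; on the % scale 0 is the no-effect control and ±100 the full control effect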)
Method in brief: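 Substrate: 50 nM final fluorophore/quencher THF-abasic duplex. Enzyme preincubated with compounds 15 min, RT. Progress derived from fluorescence difference, third minus first kinetic read.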

[13] = Counterscreen for APE1 Inhibitors: Fluorescent Dye Displacement Validation Assay (AID 1707);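 further: plate controls were ThO with dsDNA and no compound for no effect and ThO without dsDNA for full effect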
Method in brief: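 Thiazole Orange displacement from dsDNA: 250 nM ThO with 50 nM TAMRA-labelled abasic-site (tetrahydrofuran) duplex in 50 mM Tris-HCl pH7.5, 50mM NaCl, 2 mM MgCl2, 0.01% Tween-20. Loss of endpoint fluorescence (ex 480 nm, em 540 nm) flags DNA binders.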

[14] = molecular target: Endonuclease 4 (Escherichia coli (strain K12)) (UniProt P0A6C1); test: Counterscreen for APE1 Inhibitors: qHTS Validation Assay for Inhibitors of Endonuclease IV (AID 1708); further: on the % scale 0 is the no-effect control and ±100 the full control effect
Method in brief: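 Concentration-response counterscreen run identically to the APE1 assay: 15 min room-temperature preincubation of 2 nM enzyme with compound, reaction started with 50 nM quenched abasic DNA, progress taken from kinetic fluorescence.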

[15] = qHTS for differential inhibitors of proliferation of Plasmodium falciparum line 3D7 (AID 1876);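 further: parasite growth measured after three days of culture; 0% = vehicle wells and -100% = reference inhibitor wells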
[16] = qHTS for differential inhibitors of proliferation of Plasmodium falciparum line D10 (AID 1877);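 further: parasites grown with compound for 72 h before DNA staining; plate controls were vehicle wells for no effect and reference inhibitor wells for full effect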
[17] = qHTS for differential inhibitors of proliferation of Plasmodium falciparum line Dd2 (AID 1882); settings: Potency: Plasmodium falciparum Dd2 proliferation inhibition;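 further: plate controls were DMSO vehicle for no effect and 0.29 µM artemisinin for full effect; nearly all actives have a fitted effect of over 65% in size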
Method in brief: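 Dd2-infected erythrocytes (0.3% parasitemia, 2.5% hematocrit final) incubated with compound 72 h at 37 C, 5% CO2; lysed with saponin/Triton buffer containing SYBR Green I, incubated overnight in the dark, then read by fluorescence (485/535 nm). Normalized to 0.29 uM artemisinin and DMSO.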

[18] = qHTS for differential inhibitors of proliferation of Plasmodium falciparum line W2 (AID 1883); settings: Potency: Plasmodium falciparum W2 proliferation inhibition;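 further: potency means the concentration at half of the fitted maximal effect; parasites grown with compound for 72 h before lysis and staining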
[19] = qHTS for differential inhibitors of proliferation of Plasmodium falciparum line HB3 (AID 1886); settings: Potency: Plasmodium falciparum HB3 proliferation inhibition;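 further: parasites grown with compound for 72 h before SYBR Green readout; plate controls were vehicle for no effect and reference inhibitor for full effect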
[20] = molecular target: Ferritin light chain (Equus caballus) (UniProt P02791); test: qHTS Validation Assay for Identification of Novel General Anesthetics (AID 2323); further: on the % scale 0 is the no-effect control and ±100 the full control effect
Method in brief: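 Normalized fluorescence response, scaled between free 1-AMA and 1-AMA/apoferritin complex, fitted to a four-parameter Hill equation for concentration-effect values. Binding mix: 10 uM horse-spleen apoferritin, 50% saturated 1-AMA in PBS; read 380/535 nm after 10 min.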

[21] = molecular target: ATP-dependent DNA helicase Q1 (Homo sapiens) (UniProt P46063); test: qHTS Validation Assay for Inhibitors of RecQ-Like Dna Helicase 1 (RECQ1) (AID 2353);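 further: plate controls were DMSO vehicle for no effect and enzyme-free control for full effect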
Method in brief: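 50 nM RECQ1T1 preincubated 15 min with compound in Tris pH 8.0 buffer with MgCl2, DTT, Tween-20 and 2.5 ug/ml poly(dI-dC); started with 200 nM TAMRA/BHQ-2 forked duplex and 2 mM ATP. Unwinding read as fluorescence (525/598 nm), two reads 2 h apart.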

[22] = molecular target: RecQ-like DNA helicase BLM (Homo sapiens) (UniProt P54132); test: qHTS Validation Assay for Inhibitors of Bloom's syndrome helicase (BLM) (AID 2364);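 further: plate controls were DMSO vehicle for no effect and enzyme-free control for full effect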
Method in brief: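 BLM 50 nM in 25 mM Tris-HCl pH 8.0, 5 mM NaCl, 2 mM MgCl2, 1 mM DTT, 0.01% Tween-20, 2.5 ug/ml poly(dI-dC); 15 min cpd preinc, RT. Start: 200 nM forked DNA + 2 mM ATP (final). TAMRA read, 2 reads 2 h apart.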

[23] = Validation screen for small molecules that induce DNA re-replication in MCF 10A normal breast cells (AID 463097); further: 0% is about no effect; nearly all actives have a fitted effect of over 60% in size
Method in brief: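 Following 48 hr compound incubation (37 C, 5% CO2), MCF 10A cells receive Hoechst for 40 min at 37 C. Nuclei are then scanned (excitation 405 nm, emission 500-530 nm) for total fluorescence intensity.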

[24] = Quantitative high throughput screen for delayed death inhibitors of the malarial parasite plastid, 96 hour incubation (AID 488745);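 further: luciferase-expressing P. falciparum in erythrocytes at 2% hematocrit and 0.1% parasitemia; on the % scale 0 is the no-effect control and ±100 the full control effect; nearly all actives have a fitted effect of over 70% in size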
Method in brief: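 Infected erythrocytes were added to compound in Albumax-supplemented RPMI 1640 at 0.1% parasitemia and 2% hematocrit (final), incubated 96 h at 37 C under 5% CO2, then luciferase reagent was added and luminescence measured.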

[25] = molecular target: M-phase phosphoprotein 8 (Homo sapiens) (UniProt Q99549); test: qHTS Validation Assay for Inhibitors for MPP8 Chromodomain Interactions with Methylated Histone Tails (AID 488949);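 further: 50 nM MPP8 with 50 nM peptide preformed then compounds added for 30 min; AlphaScreen signal from MPP8 chromodomain bound to biotinylated H3K9me3 peptide; top concentration of the series differs between compounds; on the % scale 0 is the no-effect control and ±100 the full control effect; nearly all actives have a fitted effect of over 55% in size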
Method in brief: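 Chemiluminescent proximity assay: histidine-tag capture via nickel acceptor beads, biotin peptide via streptavidin donor beads. Protein and peptide each at 50 nM, pH 7.4, with 30 min incubations at room temperature for complex formation, compound exposure and bead binding.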

[26] = molecular target: Thyrotropin receptor (Homo sapiens) (UniProt P16473); test: qHTS Assay for Antagonists of the Thyroid Stimulating Hormone Receptor (AID 488980); further: 0% is about no effect
Method in brief: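 Inhibition of TSH-stimulated cAMP accumulation was quantified by homogeneous time-resolved FRET in TSHR-transfected HEK293 cells. Agonist: TSH, 4 nM final (EC80).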

[27] = molecular target: Thyrotropin-releasing hormone receptor (Homo sapiens) (UniProt P34981); test: qHTS for Small Molecule Agonists and Allosteric Enhancers of Human TRH Receptor: Validation Screen for Agonists (AID 493127;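 active means calcium activation more than 3 SD above the typical response in the agonist read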;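 further: intracellular calcium rise by fluo-8 fluorescence before TRH EC20 addition; 0% is about no effect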); settings: TRH receptor agonist cell assay; at 2 µM; hits give high values
Method in brief: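 Cells 2000/well, 10% FCS, 18 h 33.5C/5% CO2 → fluo-8 Ca dye, RT 30 min–1.5 h → FDSS baseline 10 × 1 s → compound added → 230 cycles (1 s/cycle) agonist mode. TRH controls.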

[28] = molecular target: Galactokinase (Homo sapiens) (UniProt P51570); test: qHTS Validation Assay for Inhibitors of Human Galactokinase (GALK) (AID 493189); further: 0% is about no effect
Method in brief: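 Enzyme activity is inferred from ATP consumption: human GALK phosphorylates galactose (100 uM) using 35 uM ATP for 1 h at room temperature, and luciferase-based Kinase-Glo Plus reports unconsumed ATP.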

[29] = Validation screen for small molecules that induce DNA re-replication in SW480 colon adenocarcinoma cells (AID 504364); further: 0% is about no effect
Method in brief: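 250 cells/well; compound pinned in; 48 hr, 37 C, 5% CO2; Hoechst added, 40 min; nuclear fluorescence imaged, 405 ex / 500-530 em; re-replication scored as increase in high-intensity nuclei.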

[30] = molecular target: DNA dC->dU-editing enzyme APOBEC-3G (Homo sapiens) (UniProt Q9HC16); test: qHTS for inhibitors of Vif-A3G interactions: Validation (AID 588379); further: 0% is about no effect
Method in brief: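 HeLa cells stably expressing Vif and A3G-eYFP, 700 cells/well, incubated overnight at 37 deg C, then exposed to compound overnight at 37 deg C. Inhibition of Vif-mediated degradation read as increased yellow fluorescence (Ex 488/Em 500-530) by laser-scanning cytometry.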

[31] = system: Zika virus NS2B-NS3 protease; test: Primary screen GU AMC qHTS for Zika virus inhibitors (AID 1347154);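 further: 0% = no-inhibitor control and -100% = no-enzyme control; nearly all actives have a fitted effect of over 70% in size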
Method in brief: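 Unlinked Zika NS2B hydrophilic domain/NS3 protease domain noncovalent complex (25 nM final) in 10 mM Tris-HCl pH 8.0, 0.01% Tween 20, with AMC peptide substrate. Fluorescence (ex 340, em 450 nm) change over 15 min, room temperature; percent inhibition fitted to 4-parameter Hill equation.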

[32] = Primary qHTS for small molecule stabilizers of the endoplasmic reticulum resident proteome: Secreted ER Calcium Modulated Protein (SERCaMP) assay (AID 1508630); further: on the % scale 0 is the no-effect control and ±100 the full control effect
Method in brief: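 GLuc-SERCaMP-expressing SH-SY5Y cells, pretreated 16 h with compound, are challenged with thapsigargin to empty ER calcium stores; after 4 h, coelenterazine is added directly to the medium and luminescence is imaged.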

Glucocorticoid receptor (Homo sapiens), sequence (P04150 whole entry, looked up, the tested form may be a part): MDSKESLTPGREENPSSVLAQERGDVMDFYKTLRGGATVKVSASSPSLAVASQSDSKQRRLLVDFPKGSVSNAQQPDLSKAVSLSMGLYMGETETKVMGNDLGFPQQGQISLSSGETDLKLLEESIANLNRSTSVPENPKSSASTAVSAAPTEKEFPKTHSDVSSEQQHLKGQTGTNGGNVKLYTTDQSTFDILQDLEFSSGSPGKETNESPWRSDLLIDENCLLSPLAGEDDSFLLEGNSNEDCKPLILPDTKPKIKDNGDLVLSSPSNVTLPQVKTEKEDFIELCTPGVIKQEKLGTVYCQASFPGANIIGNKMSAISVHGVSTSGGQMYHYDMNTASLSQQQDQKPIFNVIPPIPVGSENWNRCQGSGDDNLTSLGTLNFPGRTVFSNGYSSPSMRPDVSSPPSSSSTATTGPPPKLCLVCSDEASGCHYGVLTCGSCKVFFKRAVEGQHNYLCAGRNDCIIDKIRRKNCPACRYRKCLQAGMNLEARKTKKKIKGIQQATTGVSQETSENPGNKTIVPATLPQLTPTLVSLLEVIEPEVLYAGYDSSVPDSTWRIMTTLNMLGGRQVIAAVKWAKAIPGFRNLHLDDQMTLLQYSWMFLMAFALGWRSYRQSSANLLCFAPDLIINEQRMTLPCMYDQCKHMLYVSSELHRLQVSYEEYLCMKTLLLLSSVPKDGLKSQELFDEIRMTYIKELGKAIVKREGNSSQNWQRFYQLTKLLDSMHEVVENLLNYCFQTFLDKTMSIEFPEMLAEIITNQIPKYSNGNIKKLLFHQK
Muscarinic acetylcholine receptor M1 (Rattus norvegicus), sequence (P08482 whole entry, looked up): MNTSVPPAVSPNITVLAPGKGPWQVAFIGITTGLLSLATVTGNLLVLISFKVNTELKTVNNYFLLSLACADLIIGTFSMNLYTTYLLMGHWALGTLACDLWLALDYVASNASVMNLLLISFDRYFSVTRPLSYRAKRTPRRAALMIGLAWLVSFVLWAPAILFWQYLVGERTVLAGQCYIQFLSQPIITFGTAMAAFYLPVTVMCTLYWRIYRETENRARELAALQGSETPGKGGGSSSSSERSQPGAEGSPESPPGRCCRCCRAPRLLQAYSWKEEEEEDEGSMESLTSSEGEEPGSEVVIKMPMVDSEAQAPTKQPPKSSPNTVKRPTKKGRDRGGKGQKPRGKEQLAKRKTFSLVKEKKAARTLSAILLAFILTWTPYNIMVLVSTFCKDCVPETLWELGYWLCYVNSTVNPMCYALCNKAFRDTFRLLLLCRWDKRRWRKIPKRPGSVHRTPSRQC
Galactokinase (Homo sapiens), sequence (P51570 whole entry, looked up): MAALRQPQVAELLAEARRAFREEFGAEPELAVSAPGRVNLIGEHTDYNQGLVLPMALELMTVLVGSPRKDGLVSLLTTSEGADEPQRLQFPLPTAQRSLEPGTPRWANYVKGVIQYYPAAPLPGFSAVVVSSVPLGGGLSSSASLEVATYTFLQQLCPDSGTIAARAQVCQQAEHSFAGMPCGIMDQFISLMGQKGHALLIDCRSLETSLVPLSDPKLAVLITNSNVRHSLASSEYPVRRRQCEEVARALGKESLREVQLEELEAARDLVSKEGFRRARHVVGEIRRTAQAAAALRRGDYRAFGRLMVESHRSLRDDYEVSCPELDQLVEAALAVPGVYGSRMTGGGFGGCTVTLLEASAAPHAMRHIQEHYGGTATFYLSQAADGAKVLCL
DNA repair nuclease/redox regulator APEX1 (Homo sapiens), sequence (P27695 whole entry, looked up): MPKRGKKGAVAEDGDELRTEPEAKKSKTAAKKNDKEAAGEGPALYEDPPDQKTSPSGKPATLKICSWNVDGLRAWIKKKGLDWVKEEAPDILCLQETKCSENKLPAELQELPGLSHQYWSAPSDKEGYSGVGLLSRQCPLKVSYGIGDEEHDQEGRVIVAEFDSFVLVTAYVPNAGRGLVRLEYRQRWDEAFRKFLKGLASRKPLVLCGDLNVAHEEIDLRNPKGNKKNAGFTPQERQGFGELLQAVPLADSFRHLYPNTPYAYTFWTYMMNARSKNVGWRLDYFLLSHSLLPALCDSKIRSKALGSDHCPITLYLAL
Thyrotropin receptor (Homo sapiens), sequence (P16473 whole entry, looked up): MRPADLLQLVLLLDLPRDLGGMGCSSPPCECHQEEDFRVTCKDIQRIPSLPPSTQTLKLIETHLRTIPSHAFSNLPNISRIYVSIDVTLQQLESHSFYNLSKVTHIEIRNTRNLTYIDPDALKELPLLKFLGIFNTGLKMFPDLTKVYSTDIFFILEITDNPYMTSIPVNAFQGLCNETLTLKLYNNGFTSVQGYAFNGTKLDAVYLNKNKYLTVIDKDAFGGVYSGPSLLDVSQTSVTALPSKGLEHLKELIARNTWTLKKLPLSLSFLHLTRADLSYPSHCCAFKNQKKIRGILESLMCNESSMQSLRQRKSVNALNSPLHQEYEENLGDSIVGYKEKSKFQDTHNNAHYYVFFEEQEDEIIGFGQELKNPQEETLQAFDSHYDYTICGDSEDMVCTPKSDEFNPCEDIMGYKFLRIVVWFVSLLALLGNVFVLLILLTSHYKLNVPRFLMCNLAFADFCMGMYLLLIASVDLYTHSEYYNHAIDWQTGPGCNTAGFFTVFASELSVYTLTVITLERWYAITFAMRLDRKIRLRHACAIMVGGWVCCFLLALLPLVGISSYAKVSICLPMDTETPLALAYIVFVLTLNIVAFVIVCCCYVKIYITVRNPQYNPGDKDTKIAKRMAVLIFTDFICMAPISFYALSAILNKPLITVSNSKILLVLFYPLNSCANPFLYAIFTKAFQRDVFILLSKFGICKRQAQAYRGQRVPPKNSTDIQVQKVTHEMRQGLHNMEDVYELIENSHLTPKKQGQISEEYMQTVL
RecQ-like DNA helicase BLM (Homo sapiens), sequence (P54132 whole entry, looked up): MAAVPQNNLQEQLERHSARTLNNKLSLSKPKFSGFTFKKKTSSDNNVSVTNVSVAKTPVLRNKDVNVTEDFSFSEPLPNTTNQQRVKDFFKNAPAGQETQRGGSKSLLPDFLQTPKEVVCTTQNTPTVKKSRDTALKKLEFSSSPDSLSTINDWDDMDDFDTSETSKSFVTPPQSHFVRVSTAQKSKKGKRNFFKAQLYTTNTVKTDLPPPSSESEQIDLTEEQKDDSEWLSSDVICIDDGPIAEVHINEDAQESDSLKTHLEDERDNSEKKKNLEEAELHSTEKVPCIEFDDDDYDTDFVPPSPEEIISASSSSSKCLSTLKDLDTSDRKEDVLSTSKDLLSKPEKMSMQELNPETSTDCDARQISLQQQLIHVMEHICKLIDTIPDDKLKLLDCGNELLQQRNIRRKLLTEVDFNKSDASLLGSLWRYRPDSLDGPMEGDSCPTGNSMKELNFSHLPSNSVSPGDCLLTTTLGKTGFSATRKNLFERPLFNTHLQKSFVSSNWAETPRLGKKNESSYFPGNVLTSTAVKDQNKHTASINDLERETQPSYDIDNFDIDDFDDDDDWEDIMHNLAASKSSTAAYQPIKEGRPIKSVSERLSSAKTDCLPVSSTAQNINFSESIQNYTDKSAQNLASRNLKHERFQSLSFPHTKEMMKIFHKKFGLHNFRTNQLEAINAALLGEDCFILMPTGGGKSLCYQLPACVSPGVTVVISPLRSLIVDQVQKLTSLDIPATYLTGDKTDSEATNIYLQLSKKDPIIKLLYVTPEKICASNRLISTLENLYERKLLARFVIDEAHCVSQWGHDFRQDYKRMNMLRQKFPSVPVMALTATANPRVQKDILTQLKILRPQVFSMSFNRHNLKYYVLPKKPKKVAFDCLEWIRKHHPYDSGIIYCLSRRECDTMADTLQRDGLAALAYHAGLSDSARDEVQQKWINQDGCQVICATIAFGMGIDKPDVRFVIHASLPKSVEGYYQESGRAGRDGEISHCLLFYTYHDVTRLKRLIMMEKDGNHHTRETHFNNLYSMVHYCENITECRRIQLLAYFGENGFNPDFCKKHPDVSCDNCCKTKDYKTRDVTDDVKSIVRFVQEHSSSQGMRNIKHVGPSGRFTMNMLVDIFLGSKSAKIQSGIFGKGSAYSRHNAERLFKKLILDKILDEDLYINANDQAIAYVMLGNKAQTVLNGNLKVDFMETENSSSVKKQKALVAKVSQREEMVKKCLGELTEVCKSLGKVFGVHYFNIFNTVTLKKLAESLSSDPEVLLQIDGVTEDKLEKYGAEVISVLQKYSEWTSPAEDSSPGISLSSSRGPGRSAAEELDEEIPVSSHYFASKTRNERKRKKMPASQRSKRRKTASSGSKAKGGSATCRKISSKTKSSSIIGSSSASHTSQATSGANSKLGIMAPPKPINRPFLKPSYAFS
Alpha-galactosidase A (Homo sapiens), sequence (P06280 whole entry, looked up): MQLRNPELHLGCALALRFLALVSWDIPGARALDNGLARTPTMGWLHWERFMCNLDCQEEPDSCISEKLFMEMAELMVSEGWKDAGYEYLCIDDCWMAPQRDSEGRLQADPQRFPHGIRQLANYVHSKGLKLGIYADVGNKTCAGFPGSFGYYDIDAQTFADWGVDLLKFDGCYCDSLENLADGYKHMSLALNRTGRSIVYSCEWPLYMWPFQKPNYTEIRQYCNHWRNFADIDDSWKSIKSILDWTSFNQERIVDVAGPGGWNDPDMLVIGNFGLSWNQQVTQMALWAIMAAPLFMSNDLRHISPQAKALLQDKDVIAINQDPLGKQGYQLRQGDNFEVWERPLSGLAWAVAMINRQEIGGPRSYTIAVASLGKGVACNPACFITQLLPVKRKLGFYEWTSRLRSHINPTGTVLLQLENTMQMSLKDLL
Guanine nucleotide-binding protein G(i) subunit alpha-1 (Homo sapiens), sequence (P63096 whole entry, looked up): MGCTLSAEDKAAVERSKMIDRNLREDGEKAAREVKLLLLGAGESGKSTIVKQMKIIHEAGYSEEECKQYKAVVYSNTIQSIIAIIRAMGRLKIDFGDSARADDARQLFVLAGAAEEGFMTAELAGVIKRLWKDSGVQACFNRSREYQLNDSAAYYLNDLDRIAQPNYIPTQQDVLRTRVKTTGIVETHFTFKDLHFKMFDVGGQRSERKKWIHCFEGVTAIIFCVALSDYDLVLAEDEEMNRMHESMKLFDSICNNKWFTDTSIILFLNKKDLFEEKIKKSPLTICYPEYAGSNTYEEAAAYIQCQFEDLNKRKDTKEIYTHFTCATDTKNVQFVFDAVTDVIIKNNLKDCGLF

NCCNS(=O)(=O)c1cccc2cnccc12
active: Potency [18] 11.2 µM
inactive: activity change, negative = inhibition [1] -13.5% | Potency [2] > 46 µM | Potency [3] > 46 µM | Potency [4] | outcome [5] | Potency [6] | Potency [7] | Potency [8] | outcome [9] | outcome [10] | outcome [11] | Potency [12] | Potency [13] | Potency [14] | Potency [15] | Potency [16] | Potency [17] | Potency [19] | outcome [20] | Potency [21] | Potency [22] | Potency [23] | Potency [24] | Potency [25] | outcome [26] | activation [27] -0.5% | outcome [28] | outcome [29] | Potency [30] | Potency [31] | Potency [32]
